# Reference: PubChem BioAssay (EPA / NIEHS)
# Activity calls are given as the source filed them. How the source made its calls: active means hit-call score of the fitted dose curve at least 0.9, where 1 is the maximum; inactive means score below 0.9.
# Assays:
# Settings in all cases: mRNA level, 48 h; actives raise or lower the signal
# [1] = read-out: Apolipoprotein A-V (APOA5) gene, APOA5 (gene 116519); experiment: LTEA_HepaRG_APOA5: Life Technologies and Expression Analysis (LTEA) Assay for Apolipoprotein A-V (APOA5) gene using HepaRG (AID 2283474)
# Summary of the method: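 Readout is APOA5 transcript level by qRT-PCR on Fluidigm dynamic arrays, normalized to three housekeeping genes. HepaRG cultures received chemicals for 48 h at up to 100 uM (half-log steps, 0.5% DMSO), with gain or loss scored relative to DMSO.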
# [2] = read-out: Apoptosis regulator Bcl-2 (Homo sapiens) (UniProt P10415); experiment: LTEA_HepaRG_BCL2: Life Technologies and Expression Analysis (LTEA) Assay for Bcl-2 gene using HepaRG (AID 2283475)
# Summary of the method: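 Each chemical was tested in duplicate on HepaRG cultures held in serum-free induction medium for 48 h, highest concentration 100 uM with half-log dilutions. Transcript levels came from multiplexed qRT-PCR, normalised to housekeeping genes; activity was scored in either direction relative to DMSO.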
# [3] = read-out: Bcl-2 (BID) gene, BID (gene 637); experiment: LTEA_HepaRG_BID: Life Technologies and Expression Analysis (LTEA) Assay for Bcl-2 (BID) gene using HepaRG (AID 2283476)
# Summary of the method: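 Assay used HepaRG hepatic cells treated 48 h in serum-free medium with half-log dilutions from 100 uM. Endpoint: BID mRNA, qRT-PCR, normalized to ACTB/GAPDH/POLR2A.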
# [4] = read-out: Caspase-3 (Homo sapiens) (UniProt P42574); experiment: LTEA_HepaRG_CASP3: Life Technologies and Expression Analysis (LTEA) Assay for cysteine-aspartic acid protease (CASP3) using HepaRG (AID 2283477)
# Summary of the method: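 Read-out is CASP3 mRNA level by TaqMan qRT-PCR in human HepaRG cells after 48 h chemical exposure. Eight half-log concentrations topping at 100 uM were tested in 0.5% DMSO; gain or loss was fitted relative to DMSO.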
# [5] = read-out: Cytochrome P450 (CYP24A1), CYP24A1 (gene 1591); experiment: LTEA_HepaRG_CYP24A1: Life Technologies and Expression Analysis (LTEA) Assay for Cytochrome P450 (CYP24A1) using HepaRG (AID 2283478)
# Summary of the method: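 HepaRG, 48 h chemical exposure, 8-pt half-log CRC from 100 uM, 0.5% DMSO vehicle, duplicates. Endpoint: CYP24A1 mRNA by Fluidigm TaqMan qRT-PCR, normalized ACTB/GAPDH/POLR2A; gain/loss fit vs DMSO.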
# [6] = read-out: Cytochrome P450 (CYP1A2), CYP1A2 (gene 1544); experiment: LTEA_HepaRG_CYP1A2: Life Technologies and Expression Analysis (LTEA) Assay for Cytochrome P450 (CYP1A2) using HepaRG (AID 2283479)
# Summary of the method: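 CYP1A2 transcript induction or loss, quantified by Fluidigm qRT-PCR against three housekeeping genes, was fitted bidirectionally against 0.5% DMSO controls. Human HepaRG cells received eight half-log concentrations from 100 uM over 48 h.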
# [7] = read-out: cysteine-aspartic acid protease (CASP8), CASP8 (gene 841); experiment: LTEA_HepaRG_CASP8: Life Technologies and Expression Analysis (LTEA) Assay for cysteine-aspartic acid protease (CASP8) using HepaRG (AID 2283480)
# Summary of the method: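 qRT-PCR readout of CASP8 mRNA, normalized to three housekeeping genes, after 48 h chemical exposure of HepaRG cells; 8-point half-log series, top 100 uM, 0.5% DMSO vehicle. Bidirectional curve fitting against DMSO baseline.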
# [8] = read-out: Cytochrome P450 (CYP2B6), CYP2B6 (gene 1555); experiment: LTEA_HepaRG_CYP2B6: Life Technologies and Expression Analysis (LTEA) Assay for Cytochrome P450 (CYP2B6) using HepaRG (AID 2283481)
# Summary of the method: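 HepaRG cells plated 48 h, switched to serum-free induction medium, then dosed 48 h (8 points, half-log from 100 uM, 0.5% DMSO). RNA isolated; CYP2B6 expression measured by qRT-PCR; gain or loss fitted relative to DMSO.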
# [9] = read-out: Cytochrome P450 2C19 (Homo sapiens) (UniProt P33261); experiment: LTEA_HepaRG_CYP2C19: Life Technologies and Expression Analysis (LTEA) Assay for CYP2C19 using HepaRG (AID 2283482)
# Summary of the method: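 Transcript levels of CYP2C19 were quantified by qRT-PCR after HepaRG cells were treated for 48 hours with test chemicals up to 100 uM (eight half-log concentrations, 0.5% DMSO vehicle). Gain or loss of signal was fitted relative to DMSO.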
# [10] = read-out: CYP2C8 (gene 1558); experiment: LTEA_HepaRG_CYP2C8: Life Technologies and Expression Analysis (LTEA) Assay for CYP2C8 using HepaRG (AID 2283483)
# Summary of the method: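 HepaRG (human liver line), 48 h chemical exposure, 8-pt half-log series from 100 uM, 0.5% DMSO vehicle. Readout: CYP2C8 transcript by qRT-PCR, housekeeping-normalized. Bidirectional fit vs DMSO baseline.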
# [11] = read-out: CYP2C9 (gene 1559); experiment: LTEA_HepaRG_CYP2C9: Life Technologies and Expression Analysis (LTEA) Assay for CYP2C9 using HepaRG (AID 2283484)
# Summary of the method: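 HepaRG, 48 h dosing, 8-pt half-log series, top 100 uM, 0.5% DMSO vehicle. Read-out: CYP2C9 transcript by TaqMan qRT-PCR, housekeeping-normalized (ACTB/GAPDH/POLR2A). Gain or loss fitted vs DMSO baseline.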
# [12] = read-out: CYP2E1 (gene 1571); experiment: LTEA_HepaRG_CYP2E1: Life Technologies and Expression Analysis (LTEA) Assay for CYP2E1 using HepaRG (AID 2283485)
# Summary of the method: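 Assay uses 48 h exposure of HepaRG hepatic cells, eight concentrations to 100 uM. Expression of CYP2E1 is quantified by TaqMan qRT-PCR with ACTB, GAPDH and POLR2A normalization; curves fitted in both directions relative to vehicle.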
# [13] = read-out: CYP4A11 (gene 1579); experiment: LTEA_HepaRG_CYP4A11: Life Technologies and Expression Analysis (LTEA) Assay for CYP4A11 using HepaRG (AID 2283486)
# Summary of the method: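 HepaRG, 48 h chem exposure, 8 conc (100 uM top, half-log), 0.5% DMSO vehicle; qRT-PCR readout, housekeeping-gene normalized; bidirectional curve fit vs DMSO baseline.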
# [14] = read-out: Cytochrome P450 3A4 (Homo sapiens) (UniProt P08684); experiment: LTEA_HepaRG_CYP3A4: Life Technologies and Expression Analysis (LTEA) Assay for CYP3A4 using HepaRG (AID 2283487)
# Summary of the method: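 CYP3A4 transcript measured by TaqMan qRT-PCR and normalized to three housekeeping genes after 48 h chemical exposure of human HepaRG cells. Top concentration 100 uM, half-log steps, 0.5% DMSO vehicle; gain or loss fitted against DMSO baseline.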
# [15] = read-out: DNA damage-inducible transcript 3 (DDIT3), DDIT3 (gene 1649); experiment: LTEA_HepaRG_DDIT3: Life Technologies and Expression Analysis (LTEA) Assay for DNA damage-inducible transcript 3 (DDIT3) using HepaRG (AID 2283488)
# Summary of the method: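 Eight-point concentration-response (100 uM highest, half-log dilutions) in HepaRG, 48 h, duplicate wells. Endpoint: qRT-PCR mRNA, normalized (ACTB, GAPDH, POLR2A), bidirectional fitting with DMSO as baseline.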
# [16] = read-out: Pro-epidermal growth factor (Homo sapiens) (UniProt P01133); experiment: LTEA_HepaRG_EGF: Life Technologies and Expression Analysis (LTEA) Assay for Epidermal growth factor (EGF) using HepaRG (AID 2283489)
# Summary of the method: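 HepaRG, 48 h dosing, 100 uM top, half-log x8, 0.5% DMSO. Readout: TaqMan qRT-PCR (Fluidigm array), housekeeping-normalized. Gain or loss of signal fit vs DMSO.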
# [17] = read-out: Early growth response protein 1 (EGR1) transcription factor, EGR1 (gene 1958); experiment: LTEA_HepaRG_EGR1: Life Technologies and Expression Analysis (LTEA) Assay for Early growth response protein 1 (EGR1) transcription factor using HepaRG (AID 2283490)
# Summary of the method: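 HepaRG, 48 h exposure, 8-pt half-log series from 100 uM, 0.5% DMSO vehicle; EGR1 transcript by TaqMan qRT-PCR (Fluidigm array), housekeeping-normalized; bidirectional fit relative to DMSO baseline.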
# [18] = read-out: Ezrin (EZR), EZR (gene 7430); experiment: LTEA_HepaRG_EZR: Life Technologies and Expression Analysis (LTEA) Assay for Ezrin (EZR) using HepaRG (AID 2283491)
# Summary of the method: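 HepaRG, 48 h chemical exposure, 8-pt half-log series from 100 uM, 0.5% DMSO vehicle, duplicates. Read-out: EZR mRNA by TaqMan qRT-PCR (Fluidigm array), housekeeping-normalized; bidirectional curve fit vs DMSO baseline.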
# [19] = read-out: CYP3A5 (gene 1577); experiment: LTEA_HepaRG_CYP3A5: Life Technologies and Expression Analysis (LTEA) Assay for CYP3A5 using HepaRG (AID 2283493)
# Summary of the method: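 Readout was CYP3A5 mRNA by qRT-PCR. HepaRG cultures were exposed for 48 h in serum-free induction medium to chemicals at up to 100 uM, and responses were fitted in both directions relative to DMSO vehicle.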
# [20] = read-out: Cytochrome P450 3A7 (Homo sapiens) (UniProt P24462); experiment: LTEA_HepaRG_CYP3A7: Life Technologies and Expression Analysis (LTEA) Assay for CYP3A7 using HepaRG (AID 2283492)
# Summary of the method: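 Human HepaRG liver cells, 48 h post-plating, switched to serum-free induction medium and exposed in duplicate for 48 h. Dosing: 100 uM top, half-log dilutions, 8 points, 0.5% DMSO vehicle. Read-out: CYP3A7 mRNA, gain or loss fitted against DMSO baseline.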
# Chain of Cytochrome P450 2C19 (Homo sapiens) (P33261 whole entry, looked up): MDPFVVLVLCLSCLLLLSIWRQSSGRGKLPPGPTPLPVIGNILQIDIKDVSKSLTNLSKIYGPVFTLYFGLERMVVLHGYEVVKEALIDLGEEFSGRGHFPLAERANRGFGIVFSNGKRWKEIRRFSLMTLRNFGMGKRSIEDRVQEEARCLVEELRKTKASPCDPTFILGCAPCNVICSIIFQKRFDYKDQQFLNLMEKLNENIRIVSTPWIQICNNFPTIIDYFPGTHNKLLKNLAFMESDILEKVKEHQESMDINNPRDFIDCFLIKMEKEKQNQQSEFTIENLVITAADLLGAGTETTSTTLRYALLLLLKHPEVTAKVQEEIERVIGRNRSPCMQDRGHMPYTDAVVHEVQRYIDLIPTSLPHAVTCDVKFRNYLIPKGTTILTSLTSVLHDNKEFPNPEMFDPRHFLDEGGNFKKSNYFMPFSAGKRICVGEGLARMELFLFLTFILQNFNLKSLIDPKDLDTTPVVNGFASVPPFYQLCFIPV
# Chain of Apoptosis regulator Bcl-2 (Homo sapiens) (P10415 whole entry, looked up): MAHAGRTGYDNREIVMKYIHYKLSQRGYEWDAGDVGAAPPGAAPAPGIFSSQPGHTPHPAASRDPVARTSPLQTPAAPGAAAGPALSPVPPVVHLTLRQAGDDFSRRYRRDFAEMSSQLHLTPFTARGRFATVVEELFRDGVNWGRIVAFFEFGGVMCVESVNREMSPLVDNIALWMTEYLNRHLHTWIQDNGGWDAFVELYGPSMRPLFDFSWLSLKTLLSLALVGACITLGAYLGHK
# Chain of Caspase-3 (Homo sapiens) (P42574 whole entry, looked up): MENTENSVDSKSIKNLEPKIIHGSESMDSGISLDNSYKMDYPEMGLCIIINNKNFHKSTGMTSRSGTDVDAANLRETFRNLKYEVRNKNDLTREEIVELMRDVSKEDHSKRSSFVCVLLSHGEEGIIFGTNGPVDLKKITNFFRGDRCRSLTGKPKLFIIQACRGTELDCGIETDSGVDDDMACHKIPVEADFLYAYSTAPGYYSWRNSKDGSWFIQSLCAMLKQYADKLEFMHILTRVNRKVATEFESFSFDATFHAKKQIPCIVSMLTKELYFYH
# Chain of Cytochrome P450 3A4 (Homo sapiens) (P08684 whole entry, looked up): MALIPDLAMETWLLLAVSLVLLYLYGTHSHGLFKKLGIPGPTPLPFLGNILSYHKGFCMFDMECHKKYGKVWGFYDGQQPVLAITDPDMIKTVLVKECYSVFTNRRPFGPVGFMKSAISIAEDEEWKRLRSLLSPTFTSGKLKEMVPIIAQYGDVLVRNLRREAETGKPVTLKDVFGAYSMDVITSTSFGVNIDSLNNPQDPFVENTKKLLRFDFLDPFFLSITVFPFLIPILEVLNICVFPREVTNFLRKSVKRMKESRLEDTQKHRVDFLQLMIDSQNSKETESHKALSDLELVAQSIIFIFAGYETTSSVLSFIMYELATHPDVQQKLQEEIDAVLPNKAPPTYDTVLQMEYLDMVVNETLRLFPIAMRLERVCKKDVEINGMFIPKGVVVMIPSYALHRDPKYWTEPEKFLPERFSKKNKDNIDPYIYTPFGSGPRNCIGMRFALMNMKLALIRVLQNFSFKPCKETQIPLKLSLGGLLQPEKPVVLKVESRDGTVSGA
# Chain of Cytochrome P450 3A7 (Homo sapiens) (P24462 whole entry, looked up): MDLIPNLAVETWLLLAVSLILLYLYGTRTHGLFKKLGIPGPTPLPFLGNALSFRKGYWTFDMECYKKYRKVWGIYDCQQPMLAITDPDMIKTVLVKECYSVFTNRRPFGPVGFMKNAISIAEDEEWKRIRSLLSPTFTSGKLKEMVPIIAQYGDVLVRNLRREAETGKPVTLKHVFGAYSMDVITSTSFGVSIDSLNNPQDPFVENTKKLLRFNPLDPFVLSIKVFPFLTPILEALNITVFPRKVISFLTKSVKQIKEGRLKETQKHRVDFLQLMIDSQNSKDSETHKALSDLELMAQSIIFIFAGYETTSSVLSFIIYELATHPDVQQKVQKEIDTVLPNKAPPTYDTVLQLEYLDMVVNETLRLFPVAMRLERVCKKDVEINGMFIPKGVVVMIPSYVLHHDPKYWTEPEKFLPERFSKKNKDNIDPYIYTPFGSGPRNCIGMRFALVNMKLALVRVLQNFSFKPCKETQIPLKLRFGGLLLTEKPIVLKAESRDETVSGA
compound,measurement,setting,value
C[N+](C)(C)CC1CO1 (stereo unspecified),outcome,[1],inactive
same,outcome,[2],inactive
same,outcome,[3],inactive
same,outcome,[4],inactive
same,outcome,[5],inactive
same,outcome,[6],inactive
same,outcome,[7],inactive
same,outcome,[8],inactive
same,outcome,[9],inactive
same,outcome,[10],inactive
same,outcome,[11],inactive
same,outcome,[12],inactive
same,outcome,[13],inactive
same,outcome,[14],inactive
same,outcome,[15],inactive
same,outcome,[16],inactive
same,outcome,[17],inactive
same,outcome,[18],inactive
same,outcome,[19],inactive
N#CC(Br)Br,outcome,[1],inactive
same,outcome,[2],inactive
same,outcome,[3],inactive
same,outcome,[4],inactive
same,outcome,[5],inactive
same,outcome,[6],inactive
same,outcome,[7],inactive
same,outcome,[8],inactive
same,outcome,[9],inactive
same,outcome,[10],inactive
same,outcome,[11],inactive
same,outcome,[12],inactive
same,outcome,[13],inactive
same,outcome,[14],inactive
same,outcome,[15],inactive
same,outcome,[16],inactive
same,outcome,[17],inactive
same,outcome,[18],inactive
same,outcome,[19],inactive
Cc1cccc(N)c1N,AC50,[1],37.6 µM (active)
same,outcome,[2],inactive
same,outcome,[3],inactive
same,outcome,[4],inactive
same,outcome,[5],inactive
same,AC50,[6],8.42 µM (active)
same,outcome,[7],inactive
same,outcome,[8],inactive
same,outcome,[9],inactive
same,AC50,[10],50 µM (active)
same,AC50,[11],50 µM (active)
same,AC50,[12],58.1 µM (active)
same,AC50,[13],86.1 µM (active)
same,outcome,[14],inactive
same,outcome,[15],inactive
same,outcome,[16],inactive
same,outcome,[17],inactive
same,outcome,[18],inactive
same,AC50,[19],11.1 µM (active)
CCCCCCCCCCCCCN1CC(C)OC(C)C1 (stereo unspecified),outcome,[1],inactive
same,outcome,[2],inactive
same,outcome,[3],inactive
same,outcome,[4],inactive
same,outcome,[5],inactive
same,AC50,[6],50 µM (active)
same,outcome,[7],inactive
same,outcome,[8],inactive
same,outcome,[9],inactive
same,outcome,[10],inactive
same,outcome,[11],inactive
same,outcome,[12],inactive
same,outcome,[13],inactive
same,outcome,[14],inactive
same,outcome,[15],inactive
same,outcome,[16],inactive
same,outcome,[17],inactive
same,outcome,[18],inactive
same,outcome,[19],inactive
CCCSC(=O)N(CCC)CCC,outcome,[1],inactive
same,outcome,[2],inactive
same,outcome,[3],inactive
same,outcome,[4],inactive
same,outcome,[5],inactive
same,outcome,[6],inactive
same,outcome,[7],inactive
same,AC50,[8],50 µM (active)
same,outcome,[9],inactive
same,outcome,[10],inactive
same,outcome,[11],inactive
same,outcome,[12],inactive
same,outcome,[13],inactive
same,outcome,[14],inactive
same,outcome,[15],inactive
same,outcome,[16],inactive
same,outcome,[17],inactive
same,outcome,[18],inactive
same,outcome,[20],inactive
same,outcome,[19],inactive
Oc1ccc2ccc3cccc4ccc1c2c34,outcome,[1],inactive
same,outcome,[2],inactive
same,outcome,[3],inactive
same,outcome,[4],inactive
same,outcome,[5],inactive
same,AC50,[6],11.5 µM (active)
same,outcome,[7],inactive
same,outcome,[8],inactive
same,outcome,[9],inactive
same,outcome,[10],inactive
same,outcome,[11],inactive
same,AC50,[12],50 µM (active)
same,outcome,[13],inactive
same,outcome,[14],inactive
same,outcome,[15],inactive
same,outcome,[16],inactive
same,outcome,[17],inactive
same,outcome,[18],inactive
same,outcome,[20],inactive
same,outcome,[19],inactive
